Results filed as inconclusive are left out. The source made the active and inactive calls. Calls follow the shape of the dose curve; as a rule, active = well fitted curve in the direction sought with a large enough effect; inconclusive = small, poorly fitted or top-dose-only effect, or another doubt; inactive = no such curve, though single readings can be large; an effect the other way counts as inactive or inconclusive.
Legend:
[1] = target: ATP-dependent 6-phosphofructokinase (Trypanosoma brucei brucei) (UniProt O15648); experiment: qHTS Assay to Find Inhibitors of T. brucei phosphofructokinase: hit validation (AID 492961);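 also: luminescence reports ADP formed as PFK phosphorylates fructose-6-phosphate with ATP; % is scaled to controls: 0 for no effect and ±100 for the full control effect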; conditions: T. brucei PFK, ADP-Glo luminescence; series mostly up to 51.4 µM
Chain of ATP-dependent 6-phosphofructokinase (Trypanosoma brucei brucei) (O15648 whole entry, looked up): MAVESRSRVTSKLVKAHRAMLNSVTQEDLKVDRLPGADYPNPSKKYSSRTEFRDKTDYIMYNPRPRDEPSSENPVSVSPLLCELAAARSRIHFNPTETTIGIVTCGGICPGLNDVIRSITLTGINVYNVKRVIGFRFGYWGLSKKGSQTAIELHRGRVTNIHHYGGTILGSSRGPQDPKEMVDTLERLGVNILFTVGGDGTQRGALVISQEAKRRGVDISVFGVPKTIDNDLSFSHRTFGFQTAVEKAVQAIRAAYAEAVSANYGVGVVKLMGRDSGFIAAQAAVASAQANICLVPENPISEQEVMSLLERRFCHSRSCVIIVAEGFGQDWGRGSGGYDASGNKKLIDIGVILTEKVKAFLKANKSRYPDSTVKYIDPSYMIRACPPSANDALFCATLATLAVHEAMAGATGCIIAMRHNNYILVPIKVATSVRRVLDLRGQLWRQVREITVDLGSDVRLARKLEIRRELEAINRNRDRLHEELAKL
In short: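 Measures ADP output of PFK (1.25 nM) at 0.1 mM ATP, 0.5 mM F6P, pH 8.0 TEA buffer with 5 mM MgCl2. No-enzyme wells define full inhibition; uninhibited enzyme wells define zero.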

[2] = qHTS profiling for inhibitors of Plasmodium falciparum proliferation (AID 504749);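 also: 0% = DMSO vehicle and full inhibition = artemisinin control; nearly all actives have a fitted effect of over 60% in size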; conditions: P. falciparum in erythrocytes, SYBR Green DNA, 72 h, at 28.7 µM (top of the series)
In short: (§1)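 In a 72 h erythrocytic culture (37 C, humidified, 5% CO2) at 2.5% hematocrit and 0.3% starting parasitemia, compounds were tested; SYBR Green I in detergent lysis buffer stained parasite DNA overnight.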

[3] = tested on: 3D7; experiment: as above; conditions: P. falciparum in erythrocytes, SYBR Green DNA, 72 h; series mostly up to 28.7 µM
In short: as §1

[4] = tested on: 7G8; experiment: as above; conditions: P. falciparum in erythrocytes, SYBR Green DNA, 72 h; series mostly up to 28.7 µM
In short: as §1

[5] = tested on: AS120; experiment: as above; conditions: P. falciparum in erythrocytes, SYBR Green DNA, 72 h; series mostly up to 28.7 µM
In short: as §1

[6] = tested on: ATS189; experiment: as above; conditions: P. falciparum in erythrocytes, SYBR Green DNA, 72 h; series mostly up to 28.7 µM
In short: as §1

[7] = tested on: CP185; experiment: as above; conditions: P. falciparum in erythrocytes, SYBR Green DNA, 72 h; series mostly up to 28.7 µM
In short: as §1

[8] = tested on: CP191; experiment: as above; conditions: P. falciparum in erythrocytes, SYBR Green DNA, 72 h; series mostly up to 28.7 µM
In short: as §1

[9] = tested on: CP192; experiment: as above; conditions: P. falciparum in erythrocytes, SYBR Green DNA, 72 h; series mostly up to 28.7 µM
In short: as §1

[10] = tested on: CP194; experiment: as above; conditions: P. falciparum in erythrocytes, SYBR Green DNA, 72 h; series mostly up to 28.7 µM
In short: as §1

[11] = tested on: CP201; experiment: as above; conditions: P. falciparum in erythrocytes, SYBR Green DNA, 72 h; series mostly up to 28.7 µM
In short: as §1

[12] = tested on: CP203; experiment: as above; conditions: P. falciparum in erythrocytes, SYBR Green DNA, 72 h; series mostly up to 28.7 µM
In short: as §1

[13] = tested on: CP247; experiment: as above; conditions: P. falciparum in erythrocytes, SYBR Green DNA, 72 h; series mostly up to 28.7 µM
In short: as §1

[14] = tested on: CP286; experiment: as above; conditions: P. falciparum in erythrocytes, SYBR Green DNA, 72 h; series mostly up to 28.7 µM
In short: as §1

[15] = tested on: CP291; experiment: as above; conditions: P. falciparum in erythrocytes, SYBR Green DNA, 72 h; series mostly up to 28.7 µM
In short: as §1

[16] = tested on: CP305; experiment: as above; conditions: P. falciparum in erythrocytes, SYBR Green DNA, 72 h; series mostly up to 28.7 µM
In short: as §1

[17] = tested on: HB3; experiment: as above; conditions: P. falciparum in erythrocytes, SYBR Green DNA, 72 h; series mostly up to 28.7 µM
In short: as §1

[18] = tested on: P94_40; experiment: as above; conditions: P. falciparum in erythrocytes, SYBR Green DNA, 72 h; series mostly up to 28.7 µM
In short: as §1

[19] = tested on: PC49; experiment: as above; conditions: P. falciparum in erythrocytes, SYBR Green DNA, 72 h; series mostly up to 28.7 µM
In short: as §1

CC(O)C(N)C(=O)O (stereo not given)
inactive: Potency [1] | activity, negative = inhibition ([2]; parasite line A) 4.5% | activity, negative = inhibition ([2]; parasite line B) 11.6% | Potency [3] | Potency [4] | Potency [5] | Potency [6] | Potency [7] | Potency [8] | Potency [9] | Potency [10] | Potency [11] | Potency [12] | Potency [13] | Potency [14] | Potency [15] | Potency [16] | Potency [17] | Potency [18] | Potency [19]

C=C(NCc1ccccc1)c1ccccc1O
inactive: Potency [1] | activity, negative = inhibition ([2]; parasite line A) 12.8% | activity, negative = inhibition ([2]; parasite line B) 10.7% | Potency [3] | Potency [4] | Potency [5] | Potency [6] | Potency [7] | Potency [8] | Potency [9] | Potency [10] | Potency [11] | Potency [12] | Potency [13] | Potency [14] | Potency [15] | Potency [16] | Potency [17] | Potency [18] | Potency [19]

CCCC[C@H](O)c1ccccc1
inactive: Potency [1] | activity, negative = inhibition ([2]; parasite line A) -2.26% | activity, negative = inhibition ([2]; parasite line B) -1.87% | Potency [3] | Potency [4] | Potency [5] | Potency [6] | Potency [7] | Potency [8] | Potency [9] | Potency [10] | Potency [11] | Potency [12] | Potency [13] | Potency [14] | Potency [15] | Potency [16] | Potency [17] | Potency [18] | Potency [19]

OCCN1CC(O)C(O)C(O)C1CO (stereo not given)
inactive: Potency [1] | activity, negative = inhibition ([2]; parasite line A) 13.3% | activity, negative = inhibition ([2]; parasite line B) 21.3% | Potency [3] | Potency [4] | Potency [5] | Potency [6] | Potency [7] | Potency [8] | Potency [9] | Potency [10] | Potency [11] | Potency [12] | Potency [13] | Potency [14] | Potency [15] | Potency [16] | Potency [17] | Potency [18] | Potency [19]

CC(=O)NC1[C@H](O)C[C@@](O)(C(=O)O)O[C@H]1[C@H](O)[C@H](O)CO (stereo not given in full)
inactive: Potency [1] | activity, negative = inhibition ([2]; parasite line A) 5.53% | activity, negative = inhibition ([2]; parasite line B) -8.73% | Potency [3] | Potency [4] | Potency [5] | Potency [6] | Potency [7] | Potency [8] | Potency [9] | Potency [10] | Potency [11] | Potency [12] | Potency [13] | Potency [14] | Potency [15] | Potency [16] | Potency [17] | Potency [18] | Potency [19]

Cc1cn([C@H]2CC(F)[C@@H](CO)O2)c(=O)[nH]c1=O (stereo not given in full)
inactive: Potency [1] | activity, negative = inhibition ([2]; parasite line A) 6.21% | activity, negative = inhibition ([2]; parasite line B) 4.03% | Potency [3] | Potency [4] | Potency [5] | Potency [6] | Potency [7] | Potency [8] | Potency [9] | Potency [10] | Potency [11] | Potency [12] | Potency [13] | Potency [14] | Potency [15] | Potency [16] | Potency [17] | Potency [18] | Potency [19]

O=C1CC[C@H](C(=O)N[C@@H]2C[C@H]2c2ccccc2)N1
inactive: Potency [1] | activity, negative = inhibition ([2]; parasite line A) 10.5% | activity, negative = inhibition ([2]; parasite line B) 18.1% | Potency [3] | Potency [4] | Potency [5] | Potency [6] | Potency [7] | Potency [8] | Potency [9] | Potency [10] | Potency [11] | Potency [12] | Potency [13] | Potency [14] | Potency [15] | Potency [16] | Potency [17] | Potency [18] | Potency [19]

CC(=O)OCC(=O)[C@@]1(O)CCC2C3CCC4=CC(=O)C=CC4(C)C3C(O)C[C@]21C (stereo not given in full)
inactive: Potency [1] | activity, negative = inhibition ([2]; parasite line A) 8.28% | activity, negative = inhibition ([2]; parasite line B) 10.3% | Potency [3] | Potency [4] | Potency [5] | Potency [6] | Potency [7] | Potency [8] | Potency [9] | Potency [10] | Potency [11] | Potency [12] | Potency [13] | Potency [14] | Potency [15] | Potency [16] | Potency [17] | Potency [18] | Potency [19]

O=C1NC(=O)C2C3C=CC(C3)C12 (stereo not given)
inactive: Potency [1] | activity, negative = inhibition ([2]; parasite line A) 8.3% | activity, negative = inhibition ([2]; parasite line B) 20.1% | Potency [3] | Potency [4] | Potency [5] | Potency [6] | Potency [7] | Potency [8] | Potency [9] | Potency [10] | Potency [11] | Potency [12] | Potency [13] | Potency [14] | Potency [15] | Potency [16] | Potency [17] | Potency [18] | Potency [19]

Cc1cnc(C(=O)O)cn1
inactive: Potency [1] | activity, negative = inhibition ([2]; parasite line A) 9.61% | activity, negative = inhibition ([2]; parasite line B) 7.1% | Potency [3] | Potency [4] | Potency [5] | Potency [6] | Potency [7] | Potency [8] | Potency [9] | Potency [10] | Potency [11] | Potency [12] | Potency [13] | Potency [14] | Potency [15] | Potency [16] | Potency [17] | Potency [18] | Potency [19]

CC(c1ncncc1F)[C@](O)(Cn1cncn1)c1ccc(F)cc1F (stereo not given in full)
inactive: Potency [1] | activity, negative = inhibition ([2]; parasite line A) 7.39% | activity, negative = inhibition ([2]; parasite line B) -17.3% | Potency [3] | Potency [4] | Potency [5] | Potency [6] | Potency [7] | Potency [8] | Potency [9] | Potency [10] | Potency [11] | Potency [12] | Potency [13] | Potency [14] | Potency [15] | Potency [16] | Potency [17] | Potency [18] | Potency [19]

CC(O)C1CCC2C3CCC4CC(O)CCC4(C)C3CCC12C (stereo not given)
inactive: Potency [1] | activity, negative = inhibition ([2]; parasite line A) 11.7% | activity, negative = inhibition ([2]; parasite line B) 5.42% | Potency [3] | Potency [4] | Potency [5] | Potency [6] | Potency [7] | Potency [8] | Potency [9] | Potency [10] | Potency [11] | Potency [12] | Potency [13] | Potency [14] | Potency [15] | Potency [16] | Potency [17] | Potency [18] | Potency [19]

O=c1[nH]c(=O)n(C2C[C@H](O)[C@@H](CO)O2)cc1C(F)(F)F (stereo not given in full)
inactive: Potency [1] | activity, negative = inhibition ([2]; parasite line A) -3.45% | activity, negative = inhibition ([2]; parasite line B) -4.14% | Potency [3] | Potency [4] | Potency [5] | Potency [6] | Potency [7] | Potency [8] | Potency [9] | Potency [10] | Potency [11] | Potency [12] | Potency [13] | Potency [14] | Potency [15] | Potency [16] | Potency [17] | Potency [18] | Potency [19]

CC(C)(C)C(=O)OCC(=O)C1CCC2C3CCC4=CC(=O)CCC4(C)C3CCC12C (stereo not given)
inactive: Potency [1] | activity, negative = inhibition ([2]; parasite line A) 6.25% | activity, negative = inhibition ([2]; parasite line B) 11.2% | Potency [3] | Potency [4] | Potency [5] | Potency [6] | Potency [7] | Potency [8] | Potency [9] | Potency [10] | Potency [11] | Potency [12] | Potency [13] | Potency [14] | Potency [15] | Potency [16] | Potency [17] | Potency [18] | Potency [19]

CC[C@@H](C)C(N)C(=O)O (stereo not given in full)
inactive: Potency [1] | activity, negative = inhibition ([2]; parasite line A) 6.94% | activity, negative = inhibition ([2]; parasite line B) 2.73% | Potency [3] | Potency [4] | Potency [5] | Potency [6] | Potency [7] | Potency [8] | Potency [9] | Potency [10] | Potency [11] | Potency [12] | Potency [13] | Potency [14] | Potency [15] | Potency [16] | Potency [17] | Potency [18] | Potency [19]

O=c1ccn(C2OC(COP(=O)(O)OC3C(CO)OC(n4ccc(=O)[nH]c4=O)C3O)C(O)C2O)c(=O)[nH]1 (stereo not given)
inactive: Potency [1] | activity, negative = inhibition ([2]; parasite line A) 0.515% | activity, negative = inhibition ([2]; parasite line B) 10.1% | Potency [3] | Potency [4] | Potency [5] | Potency [6] | Potency [7] | Potency [8] | Potency [9] | Potency [10] | Potency [11] | Potency [12] | Potency [13] | Potency [14] | Potency [15] | Potency [16] | Potency [17] | Potency [18] | Potency [19]

CC[C@@H]1/C=C(\C)C[C@H](C)C[C@H](OC)[C@H]2O[C@@](O)(C(=O)C(=O)N3CCCC[C@H]3C(=O)O[C@H](/C(C)=C/[C@@H]3CC[C@H](Cl)[C@H](OC)C3)[C@H](C)[C@@H](O)CC1=O)[C@H](C)C[C@@H]2OC
inactive: Potency [1] | activity, negative = inhibition ([2]; parasite line A) 10.4% | activity, negative = inhibition ([2]; parasite line B) 3.17% | Potency [3] | Potency [4] | Potency [5] | Potency [6] | Potency [7] | Potency [8] | Potency [9] | Potency [10] | Potency [11] | Potency [12] | Potency [13] | Potency [14] | Potency [15] | Potency [16] | Potency [17] | Potency [18] | Potency [19]

— PubChem BioAssay (NCATS)
